Molecules are shown by their SMILES. Several values for one entry are separate records, joined by “and”; a condition that tells them apart may be missing. Equal values may be shown once. The panel holds about 79,000 compounds, 15% with a hit somewhere; the sample as a whole holds those more often. Activity calls are given as the source filed them. Rule as the data show it: active = growth inhibition above about 70%; inactive = the rest.

The values that follow come from PubChem BioAssay (NCI).

One assay is described as follows: NCI Yeast Anticancer Drug Screen. Data for the cln2 rad14 strain (AID 165).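 Also: 0% = growth equal to vehicle treated cultures.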 Particulars: S. cerevisiae cln2 rad14 strain, active compounds read high; at 50.0 µM unless noted. The method in brief: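 Each compound was tested on cln2 rad14 yeast. Inhibition of growth was calculated against vehicle-exposed controls.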
Regarding `Clc1cccc(Cl)c1C1SCc2nc3cc4ccccc4cc3n21` (stereo not drawn), the growth inhibition is -0.55% (inactive).
Turning to `COc1ccc(C(=O)/C=C/N)c(OC)c1`, the growth inhibition was 20% (inactive).
Consider `O=C1N=C2Sc3ccc4ccccc4c3N2C1=O`, for which the growth inhibition is 20.4% (inactive).
As to `COC1C(O)C(n2ncc3c(SC)nc(SC)nc32)OC1C(O)CO` (stereo not drawn), the growth inhibition is 8.95% (inactive).
As for `CCNC(=O)CCCC(=O)OC`, the growth inhibition was 14.6% (inactive).
The same measure, in the same setting: to `Cc1ccc2nc(=O)c3cccnc3n2c1` belongs 5.1% (inactive); to `S=C(Nc1ccc2c(c1)oc1ccccc12)c1cccs1`, -7.25% (inactive).
On to `O=C1C(N2CCCCC2)=C(c2ccccc2)c2ccccc21`, for which the growth inhibition was -28.9% (inactive).
Regarding `CCOC(=O)CNC(=O)SCc1ccccc1`, the growth inhibition is -8.1% (inactive).
Still for that read-out and setting: to `OCCN1CCCCCCC1` belongs -0.45% (inactive) and 5.6% (inactive).
Take `Cc1cc(C(=O)O)c(C(=O)O)c(Cl)n1`: the growth inhibition was -12.9% (inactive).
For the compound `CC(=O)N(C(=O)CC(=O)NNCc1ccccc1Cl)c1ccc(Cl)cc1`, the growth inhibition is -11.4% (inactive).
The same measure, in the same setting: to `NC(=O)c1ccc(-c2csc(=S)[nH]2)s1` belongs -13.1% (inactive).
Consider `O=C1CCC(=O)N1N1C(=O)CCC1=O`, for which the growth inhibition is 7.05% (inactive).
The same measure, in the same setting: to `O=[N+]([O-])c1ccc(-n2nnc(C3=NCCCN3)c2-c2ccc(Cl)cc2)cc1` belongs 8.6% (inactive); to `Clc1nc(-c2ccccc2)ns1`, 1.45% (inactive); to `CC1(C)SC(c2ccccc2)SC(c2ccccc2)S1` (stereo not drawn), 3.25% (inactive).
Same read-out and setting: the same measure for `CS(=O)(=O)Nc1c(-c2ccccc2)oc2ccccc2c1=O`: -33.6% (inactive); for `COc1cc(CNc2ccccc2)ccc1O`: -8.1% (inactive).
Regarding `CC(=O)Oc1cccc2c1C(=O)c1c(OC(C)=O)cc(C)cc1C2=O`, the growth inhibition was -0.85% (inactive).
In the case of `CC(C)C1Oc2ccc(Br)cc2C1O` (stereo not drawn), the growth inhibition is -13.1% (inactive).
For the compound `NC(=S)/N=C(/c1nc2ccc(Cl)cc2[nH]c1=O)C(O)c1ccccc1Cl` (stereo not drawn), the growth inhibition was 4.35% (inactive).
As to `CC1=CP(=O)(c2ccccc2)CC1` (stereo not drawn) (tested in a mixture with another compound), the growth inhibition was -9.85% (inactive).
Still for that read-out and setting: to `CC(=O)c1ccc(Cl)cc1Cl` belongs -6.65% (inactive).
In the case of `CCOC(=O)CSc1nc(-c2ccccc2)c(C#N)c(=O)[nH]1`, the growth inhibition is 13.2% (inactive).
Same read-out and setting: the same measure for `CN1CCC(O)CC1`: -0.35% (inactive).
Same read-out and setting: to `O=C(Cc1nc2ccccc2s1)C(=O)Nc1cccc(C(F)(F)F)c1` belongs 7.95% (inactive).
On the same count and under the same terms, to `CCC1=CCN(c2ccccn2)OC1c1ccc(OC)cc1` (stereo not drawn) belongs 22.3% (inactive); to `CCOC(=O)c1cccc(N)c1C(=O)OCCN(CC)CC`, -25.2% (inactive).
For the compound `CC(=O)Oc1c(I)cc(Cc2nc(C)oc2C)cc1I`, the growth inhibition is 1% (inactive).
Take `NC1N=Nc2ccccc21` (stereo not drawn): the growth inhibition was 4.3% (inactive).
In the case of `Cc1cc(N(CCC#N)CCC#N)ccc1/C=N/NC(=O)c1ccccc1`, the growth inhibition was 6.3% (inactive).
The same measure, in the same setting: to `CC/C(=N/NC(N)=O)c1ccc(C)cc1` belongs -21.1% (inactive).
Still for that read-out and setting: the same measure for `CC[O-].CC[O-].CN(C)c1ccc([O-])cc1.CN(C)c1ccc([O-])cc1.[Ti+4]`: 20.2% (inactive); for `CC(=O)OCC(C)(O)C#N` (stereo not drawn): 4.05% (inactive); for `CC(=NCCCCN=C(C)c1cc(O)cc(Br)c1O)c1cc(O)cc(Br)c1O.[Co]`: 6.45% (inactive).
Consider `O=C1c2ccccc2C(=O)N1c1ccc(OCCN2CCCCC2)cc1`, for which the growth inhibition is 37.5% (inactive).
Same read-out and setting: to `CCOc1c(N=Nc2ccc(Cl)cc2Cl)c(C)nn1C(=S)SC` belongs 15.5% (inactive).
Turning to `NC(=O)C1CC1`, the growth inhibition is -7.7% (inactive).

Another assay can be described thus: NCI Yeast Anticancer Drug Screen. Data for the bub3 strain (AID 167). Particulars: S. cerevisiae bub3 mutant strain, active compounds read high; at 50.0 µM unless noted. The method in brief:
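Mutant yeast screening strain plus compound; vehicle-treated cultures serve as the 0% inhibition reference.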
As to `Clc1cccc(Cl)c1C1SCc2nc3cc4ccccc4cc3n21` (stereo not drawn), the growth inhibition was 14% (inactive).
`COc1ccc(C(=O)/C=C/N)c(OC)c1`: the growth inhibition was 9.35% (inactive).
The same measure, in the same setting: to `O=C1N=C2Sc3ccc4ccccc4c3N2C1=O` belongs 5.5% (inactive).
Same read-out and setting: the same measure for `COC1C(O)C(n2ncc3c(SC)nc(SC)nc32)OC1C(O)CO` (stereo not drawn): -4% (inactive); for `CCNC(=O)CCCC(=O)OC`: 7.35% (inactive).
On the same count and under the same terms, to `Cc1ccc2nc(=O)c3cccnc3n2c1` belongs 23.8% (inactive); to `S=C(Nc1ccc2c(c1)oc1ccccc12)c1cccs1`, -9.6% (inactive).
As for `O=C1C(N2CCCCC2)=C(c2ccccc2)c2ccccc21`, the growth inhibition was 17.1% (inactive).
Same read-out and setting: the same measure for `CCOC(=O)CNC(=O)SCc1ccccc1`: -11.3% (inactive).
Same read-out and setting: the same measure for `OCCN1CCCCCCC1`: -6.3% (inactive) and 10.1% (inactive); for `Cc1cc(C(=O)O)c(C(=O)O)c(Cl)n1`: -16.9% (inactive); for `CC(=O)N(C(=O)CC(=O)NNCc1ccccc1Cl)c1ccc(Cl)cc1`: -17% (inactive).
The same measure, in the same setting: the same measure for `NC(=O)c1ccc(-c2csc(=S)[nH]2)s1`: -19.1% (inactive).
Take `O=C1CCC(=O)N1N1C(=O)CCC1=O`: the growth inhibition was -23.2% (inactive).
On the same count and under the same terms, to `O=[N+]([O-])c1ccc(-n2nnc(C3=NCCCN3)c2-c2ccc(Cl)cc2)cc1` belongs 5.55% (inactive); to `Clc1nc(-c2ccccc2)ns1`, -6.85% (inactive); to `CC1(C)SC(c2ccccc2)SC(c2ccccc2)S1` (stereo not drawn), -0.8% (inactive).
Still for that read-out and setting: the same measure for `CS(=O)(=O)Nc1c(-c2ccccc2)oc2ccccc2c1=O`: 11.3% (inactive); for `COc1cc(CNc2ccccc2)ccc1O`: 10.9% (inactive); for `CC(=O)Oc1cccc2c1C(=O)c1c(OC(C)=O)cc(C)cc1C2=O`: -41% (inactive).
For `CC(C)C1Oc2ccc(Br)cc2C1O` (stereo not drawn), the growth inhibition is 18.7% (inactive).
Still for that read-out and setting: the same measure for `NC(=S)/N=C(/c1nc2ccc(Cl)cc2[nH]c1=O)C(O)c1ccccc1Cl` (stereo not drawn): 22.5% (inactive); for `CC1=CP(=O)(c2ccccc2)CC1` (stereo not drawn) (tested in a mixture with another compound): -10.4% (inactive).
Still for that read-out and setting: the same measure for `CC(=O)c1ccc(Cl)cc1Cl`: -13.3% (inactive).
As to `CCOC(=O)CSc1nc(-c2ccccc2)c(C#N)c(=O)[nH]1`, the growth inhibition is 2.6% (inactive).
Still for that read-out and setting: the same measure for `CN1CCC(O)CC1`: 6.35% (inactive); for `O=C(Cc1nc2ccccc2s1)C(=O)Nc1cccc(C(F)(F)F)c1`: 6.1% (inactive); for `CCC1=CCN(c2ccccn2)OC1c1ccc(OC)cc1` (stereo not drawn): 40.2% (inactive).
As to `CCOC(=O)c1cccc(N)c1C(=O)OCCN(CC)CC`, the growth inhibition is 19.4% (inactive).
On to `CC(=O)Oc1c(I)cc(Cc2nc(C)oc2C)cc1I`, for which the growth inhibition was 6.8% (inactive).
On the same count and under the same terms, to `NC1N=Nc2ccccc21` (stereo not drawn) belongs -1.6% (inactive); to `Cc1cc(N(CCC#N)CCC#N)ccc1/C=N/NC(=O)c1ccccc1`, 5.95% (inactive); to `CC/C(=N/NC(N)=O)c1ccc(C)cc1`, 2.75% (inactive).
Same read-out and setting: the same measure for `CC[O-].CC[O-].CN(C)c1ccc([O-])cc1.CN(C)c1ccc([O-])cc1.[Ti+4]`: -9.15% (inactive); for `CC(=O)OCC(C)(O)C#N` (stereo not drawn): -5.35% (inactive).
On the same count and under the same terms, to `CC(=NCCCCN=C(C)c1cc(O)cc(Br)c1O)c1cc(O)cc(Br)c1O.[Co]` belongs 2.1% (inactive); to `O=C1c2ccccc2C(=O)N1c1ccc(OCCN2CCCCC2)cc1`, -2.05% (inactive); to `CCOc1c(N=Nc2ccc(Cl)cc2Cl)c(C)nn1C(=S)SC`, -0.45% (inactive).
With `NC(=O)C1CC1`, the growth inhibition is 9.25% (inactive).
